{"source": "PubChem BioAssay AID2315", "about": "(National Center for Advancing Translational Sciences (NCATS), 2010)", "note": "“And” between values parts separate entries of the source, which are not always exact repeats. Equal entries are not always repeated. Screen size: about 290,000 compounds; about 27,000 (9.3%) were called active. No stated cut-off is given here; in the data, active means inhibition mostly above about 28% (no sharp cut-off); inactive means mostly below about 43%. The sample as a whole holds a higher share of actives than the screen did."}
{"test": "A qHTS for Small Molecule Inhibitors of Shiga Toxin; further: 0% is about no effect", "settings": "Vero cells, Shiga toxin protein synthesis inhibition reporter; at 38.7 µM, active compounds read high"}
{"smiles": "COc1ccc(S(=O)(=O)NNC(=O)Nc2ccc(C)cc2)c(OC)c1", "inhibition": "-5.98% (inactive)"}
{"smiles": "CCn1c(=O)c(=O)[nH]c2c(=O)oc3ccc(S(=O)(=O)Nc4ccc(OC)cc4)cc3c21", "inhibition": "-7.69% (inactive)"}
{"smiles": "Cc1ccc(CSc2nc3[nH]ncc3c(=O)[nH]2)cc1", "inhibition": "136% (active)"}
{"smiles": "O=C(CN1CCN(S(=O)(=O)/C=C/c2ccccc2)CC1)Nc1ccc(N2CCOCC2)cc1", "inhibition": "-7.43% (inactive)"}
{"smiles": "COc1ccc(CN2CCCC(C(=O)c3ccc(Cl)cc3)C2)cc1Cn1cncn1", "note": "(stereo unspecified)", "inhibition": "-2.03% (inactive)"}
{"smiles": "Oc1ccccc1N1CCN(C(=S)NCc2ccccc2)CC1", "inhibition": "76.8% (active)"}
{"smiles": "O=S(=O)(Nc1ccccc1Cl)c1cccc2nsnc12", "inhibition": "-3.15% (inactive)"}
{"smiles": "N/C(=N\\OC(=O)Nc1ccc(Cl)c(Cl)c1)c1ncc(C(F)(F)F)cc1Cl", "inhibition": "-18.1% (inactive)"}
{"smiles": "Cc1c(NC(=O)c2c([N+](=O)[O-])cnn2C)c(=O)n(-c2ccccc2)n1C", "inhibition": "-11.5% (inactive)"}
{"smiles": "O=C(Nc1cccc([N+](=O)[O-])c1)c1ccc2c(c1)OCO2", "inhibition": "58.7% (active)"}
{"smiles": "COC(=O)c1sccc1N/N=C(\\C)c1ccc(F)c(Cl)c1", "inhibition": "-5.96% (inactive)"}
{"smiles": "COc1ccccc1-c1c(C)nn2c(C)c(C(C)=O)cnc12", "inhibition": "3.88% (inactive)"}
{"smiles": "CCc1ccccc1NC(=O)[C@@H]1CCC(=O)N1C1OC(=O)c2c1ccc(OC)c2OC", "note": "(stereo partly specified)", "inhibition": "-2.37% (inactive)"}
{"smiles": "CCc1nc(SCC(=O)NNC(=O)c2ccc(C)cc2)c2ccccc2n1", "inhibition": "-1.93% (inactive)"}
{"smiles": "CCCCc1nc2cc(C(=O)NCCc3cnn(C)c3)ccc2o1", "inhibition": "36.3% (active)"}
{"smiles": "COc1ccc(CCNC(=O)C(=O)NCC2OCCN2S(=O)(=O)c2ccc(F)cc2)cc1OC", "note": "(stereo unspecified)", "inhibition": "2.97% (inactive)"}
{"smiles": "COC(=O)CSc1nc(C2CC2)nc2ccccc12", "inhibition": "-5.63% (inactive)"}
{"smiles": "O=C(O)CCCc1ccccc1", "inhibition": "-13.8% (inactive) and 15.3% (inactive)"}
{"smiles": "COc1ccc(N(CC(=O)Nc2cccc3ccccc23)S(C)(=O)=O)c(OC)c1", "inhibition": "-3.17% (inactive)"}
{"smiles": "O=C(O)CSc1c2c(nc3cc(C(=O)Nc4cccc(C(F)(F)F)c4)ccc13)CCCC2", "inhibition": "-3.73% (inactive)"}
{"smiles": "Cn1nccc1C(=O)NC1CCCc2c1cnn2-c1ccc(F)cc1F", "note": "(stereo unspecified)", "inhibition": "10.4% (inactive)"}
{"smiles": "CCCCN(CC)CCNC(=O)CCNC(=O)Cn1ccc2ccccc2c1=O", "inhibition": "-4.87% (inactive)"}
{"smiles": "COc1ccc(S(=O)(=O)N(C)C)cc1NC(=O)CSc1ncccn1", "inhibition": "-6.2% (inactive)"}
{"smiles": "O=S(=O)(c1cccc(Cn2nnc(-c3ccc(F)cc3)n2)c1)N1CCOCC1", "inhibition": "-6.53% (inactive)"}
{"smiles": "COc1cccc(NCCC(=O)c2cccc([N+](=O)[O-])c2)c1", "inhibition": "67.3% (active)"}
{"smiles": "CCOc1ccccc1NC(=S)N1CCN(c2cccc(C)c2C)CC1", "inhibition": "-4.41% (inactive)"}
{"smiles": "CCOC(=O)c1nc(-c2ccc3c(c2)OCO3)[nH]c1C", "inhibition": "41% (active)"}
{"smiles": "O=C(Nc1ccc2ccccc2c1)Nc1ccc2snnc2c1", "inhibition": "1.94% (inactive)"}
{"smiles": "O=C(Nc1ccc(NC(=O)c2ccccc2F)cc1)c1ccccc1F", "inhibition": "-6.19% (inactive)"}
{"smiles": "COc1ccccc1N=C(C)C1=C(O)COC1=O", "inhibition": "-4.84% (inactive)"}
{"smiles": "COc1ccc(C(=O)NC2CC2)cc1OC1CCN(Cc2ccc(SC)cc2)CC1", "inhibition": "-0.345% (inactive)"}
{"smiles": "Cn1c(=O)[nH]c(=O)c2c1nc(N1CCN(C(c3ccccc3)c3ccccc3)CC1)n2CCO", "inhibition": "-11.3% (inactive)"}
{"smiles": "CCc1ccc(Nc2ncc3c(n2)CC(c2ccco2)CC3=O)cc1", "note": "(stereo unspecified)", "inhibition": "72.5% (active)"}
{"smiles": "NC(=O)C1CCN(CC(O)CSc2ccc(F)cc2)CC1", "note": "(stereo unspecified)", "inhibition": "2.41% (inactive)"}
{"smiles": "O=C(CSc1nc2ccccc2[nH]1)Nc1nc(-c2ccccc2)c(-c2ccccc2)o1", "inhibition": "-6.45% (inactive)"}
{"smiles": "COC(=O)c1ccc(NCC(=O)N2CCCCCC2)cc1", "inhibition": "110% (active)"}
{"smiles": "O=C(Cn1cc(C(=O)C2CC2)c2ccccc21)Nc1ccccc1Cl", "inhibition": "-2.68% (inactive)"}
{"smiles": "CC(C)(C)C1CCC(=NNC(=O)c2ccc(Br)o2)CC1", "note": "(stereo unspecified)", "inhibition": "50.9% (active)"}
{"smiles": "CCc1ccc(NC(=O)CCNS(=O)(=O)c2cccs2)cc1", "inhibition": "53.4% (active)"}
{"smiles": "COc1ccc(C(=O)Nc2cccnc2)cc1C(=O)Nc1cccnc1", "inhibition": "9.57% (inactive)"}
{"smiles": "C/C(=C/c1ccccc1)C(=O)N1CCN(c2ccccc2)CC1", "inhibition": "18.9% (inactive)"}
{"smiles": "Cc1cccc(C(=O)N2CCN(S(=O)(=O)N3CCCCC3)CC2)c1", "inhibition": "12.6% (inactive)"}
{"smiles": "Cc1nc(N)sc1N=Nc1c(C)n(C)n(-c2ccccc2)c1=O", "inhibition": "2.84% (inactive)"}
{"smiles": "Cc1cc(=O)n2[nH]c(-c3sccc3-n3c(C)ccc3C)cc2n1", "inhibition": "34.4% (inactive)"}
{"smiles": "C=CCNc1cnn(-c2ccc(C)cc2)c(=O)c1Cl", "inhibition": "127% (active)"}
{"smiles": "COc1cc(C)cc(CN2CCC(Cc3ccccc3)CC2)c1O", "inhibition": "-4.61% (inactive)"}
{"smiles": "O=C(CN1C(=O)S/C(=C\\c2ccccc2Cl)C1=O)NC1C=CS(=O)(=O)C1", "note": "(stereo unspecified)", "inhibition": "-2.51% (inactive)"}
{"smiles": "CN(C)c1ccc(NC(=O)CN2C3CCCC2CC(NC(=O)c2ccccc2)C3)cc1", "note": "(stereo unspecified)", "inhibition": "27.2% (inactive)"}
{"smiles": "C=CCc1cc(S(=O)(=O)c2ccc(O)c(CC=C)c2)ccc1O", "inhibition": "-18% (inactive)"}
{"smiles": "CCN(CC)c1ccc(C(=O)OCC(=O)c2ccco2)cc1", "inhibition": "46.8% (inactive)"}
{"smiles": "CC(C)(C)NS(=O)(=O)c1ccc(NC(=O)C2CCCO2)cc1", "note": "(stereo unspecified)", "inhibition": "-21.4% (inactive)"}
